The whole screen tested about 5,500 compounds, of which about 2,000 (36%) were called active. Not shown: some 18% with an inconclusive outcome. No stated cut-off is given here; in the data, active means normalized growth mostly below about 0.91 (no sharp cut-off); inconclusive means no clear call, values can overlap the other calls; inactive means mostly above about 0.92. The list shows a part of the results.
Assay: chemical genetic growth profiling, strain panel (AID 1159580);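 further: tested at 20 µM; growth read once vehicle control cultures reached saturation at 30 °C; 1 = growth at the plate median or of vehicle wells; lower values mean less growth of the strain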
Conditions: growth OD

Measured: normalized growth

CN(C)C=Nc1nc2c(s1)CCc1ccccc1-2
active: S. cerevisiae deletion strains, locus YEL061C, strain CIN8, active compounds read low 0.878 | S. cerevisiae deletion strains, locus YHR030C, strain SLT2, active compounds read low 0.477 | S. cerevisiae deletion strains, locus YLR085C, strain ARP6, active compounds read low 0.622 | S. cerevisiae deletion strains, locus YLR262C, strain YPT6, active compounds read low 0.811 | S. cerevisiae deletion strains, locus YML094W, strain GIM5, active compounds read low 0.798 | S. cerevisiae deletion strains, locus YNL298W, strain CLA4 (second series), active compounds read low 0.825 | S. cerevisiae deletion strains, locus YPL055C, strain LGE1, active compounds read low 0.799 | S. cerevisiae deletion strains, locus YPL241C, strain CIN2, active compounds read low 0.819 | S. cerevisiae deletion strains, locus YPR135W, strain CTF4, active compounds read low 0.635
inactive: S. cerevisiae deletion strains, locus YAL013W, strain DEP1, active compounds read low 0.953 | S. cerevisiae deletion strains, locus YBR229C, strain ROT2, active compounds read low 0.975 | S. cerevisiae deletion strains, locus YDL101C, strain DUN1, active compounds read low 0.964 | S. cerevisiae deletion strains, locus YDR150W, strain NUM1, active compounds read low 0.934 | S. cerevisiae deletion strains, locus YGR078C, strain PAC10, active compounds read low 0.989 | S. cerevisiae deletion strains, locus YHR087W, strain rtc3, active compounds read low 1.01 | S. cerevisiae deletion strains, locus YJL187C, strain SWE1, active compounds read low 0.972 | S. cerevisiae deletion strains, locus YJR043C, strain POL32, active compounds read low 0.994 | S. cerevisiae deletion strains, locus YJR075W, strain HOC1, active compounds read low 0.957 | S. cerevisiae deletion strains, locus YLR039C, strain RIC1, active compounds read low 0.794 | S. cerevisiae deletion strains, locus YLR058C, strain SHM2 (second series), active compounds read low 0.989 | S. cerevisiae deletion strains, locus YMR219W, strain ESC1, active compounds read low 0.991 | S. cerevisiae deletion strains, locus YMR263W, strain SAP30, active compounds read low 0.977 | S. cerevisiae deletion strains, locus YNL153C, strain GIM3, active compounds read low 0.968 | S. cerevisiae deletion strains, locus YNL322C, strain KRE1, active compounds read low 0.994 | S. cerevisiae deletion strains, locus YNR030W, strain Alg12, active compounds read low 0.899 | S. cerevisiae strains, strain wild type, active compounds read low 0.997

Reference: PubChem BioAssay AID1159580 (chemical genetic matrix, 2015)
